For 4 compounds, AC50 and outcome results are on record in PubChem BioAssay (EPA / NIEHS).

Assay [1] deals with Paired box protein Pax-6 (Homo sapiens) (UniProt P26367). Briefly: ATG_Pax6_CIS: Attagene CIS-FACTORIAL HepG2 Assay for human Paired Box 6 (PAX6) (AID 2282956). The conditions noted are these: HepG2 CIS-FACTORIAL PAX6 reporter transcription, RNA readout; actives raise or lower the signal. In outline: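 Fluorescent RT-PCR products separated by capillary electrophoresis report PAX6-linked promoter mRNA in HepG2 cells 24 h post-dose. Curves fitted bidirectionally, DMSO as negative control.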

The nature of assay [2]: ATG_PXRE_CIS: Attagene CIS-FACTORIAL HepG2 Assay for human Pregnane X Receptor Element (PXRE) (AID 2282957). The conditions noted are these: HepG2 Attagene CIS-FACTORIAL PXRE reporter, mRNA; actives raise or lower the signal. The procedure, abridged:
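Reporter transcripts under endogenous PXR-responsive cis-regulation quantified from total RNA of transfected HepG2 cells 24 h post-dosing, via RT-PCR with fluorescent primer extension and capillary electrophoresis. Gain or loss of signal fitted against DMSO baseline.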

Assay [3] can be described thus: ATG_PPRE_CIS: Attagene CIS-FACTORIAL HepG2 Assay for human Peroxisome Proliferator-activated Response Element (PPRE) (AID 2282958). The conditions noted are these: HepG2 PPRE cis-element reporter, Attagene transcription factor profiling; actives raise or lower the signal. In outline:
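HepG2 cells transiently transfected with multiplexed cis-element reporter units measure endogenous transcription factor activity. After 24 h compound exposure, reporter mRNA is quantified by RT-PCR, 6-FAM labeling, HpaI digestion and capillary electrophoresis; bidirectional fits are made against DMSO baseline.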

Assay [4] is described as follows: ATG_RORE_CIS: Attagene CIS-FACTORIAL HepG2 Assay for human RAR-related Orphan Receptor Element (RORE) (AID 2282959). The settings on record: HepG2 Attagene cis-factorial RORE reporter, mRNA; actives raise or lower the signal. The procedure, abridged:
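HepG2 cells transiently transfected with multiple cis-element reporter transcription units, exposed to chemical for 24 h. Reporter mRNA quantified by RT-PCR, 6-FAM primer-extension labeling, HpaI digestion and capillary electrophoresis; bidirectional fit versus DMSO baseline.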

A short description of assay [5]: ATG_Sox_CIS: Attagene CIS-FACTORIAL HepG2 Assay for human SRY-box transcription factor (SOX) (AID 2282960). The settings on record: HepG2 Attagene cis-factorial SOX reporter, mRNA; actives raise or lower the signal. The procedure, abridged: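 HepG2 cells transiently transfected with cis-element-driven multiple reporter transcription units, dosed 24 h; reporter mRNA measured by RT-PCR, FAM labelling, HpaI digestion and capillary electrophoresis. Bidirectional fit versus DMSO baseline.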

Assay [6] deals with Transcription factor Sp1 (Homo sapiens) (UniProt P08047). Briefly: ATG_Sp1_CIS: Attagene CIS-FACTORIAL HepG2 Assay for human Specificity Protein 1 (Sp1) (AID 2282961). The conditions noted are these: HepG2 Sp1 cis-reporter transcription, actives raise or lower the signal. In outline: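 HepG2 cells transiently transfected with multiple reporter transcription units driven by cis-regulatory elements; Sp1-responsive reporter mRNA measured 24 h after dosing by RT-PCR and capillary electrophoresis fluorescence, fitted bidirectionally against DMSO baseline.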

Assay [7] can be described thus: ATG_SREBP_CIS: Attagene CIS-FACTORIAL HepG2 Assay for human Sterol Regulatory Element Binding (SREBP) (AID 2282962). The settings on record: HepG2 Attagene cis-factorial SREBP reporter, mRNA; actives raise or lower the signal. In outline:
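Endogenous factor activity is measured in HepG2 through multiplexed reporter units under cis-element control. Following a 24 h incubation, reporter transcripts are reverse-transcribed, PCR-amplified and sized by capillary electrophoresis; activity is fitted in both directions relative to DMSO.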

Assay [8] has as its target Signal transducer and activator of transcription 3 (Homo sapiens) (UniProt P40763). Nature of the assay: ATG_STAT3_CIS: Attagene CIS-FACTORIAL HepG2 Assay for human Signal Transducer and Activator of Transcription 3 (STAT3) (AID 2282963). The settings on record: HepG2, Attagene cis-factorial STAT3 reporter transcription; actives raise or lower the signal. In outline:
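Uses human liver HepG2 transiently carrying cis-regulated reporter transcription units. Following 24 h dosing, reporter mRNA induction was detected by RT-PCR and capillary electrophoresis, analysed bidirectionally versus DMSO.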

The nature of assay [9]: ATG_TA_CIS: Attagene CIS-FACTORIAL HepG2 Assay for human TA Basal Promoter (AID 2282964). The settings on record: HepG2 Attagene CIS-factorial TA basal promoter reporter; actives raise or lower the signal. The procedure, abridged:
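Cis-factorial format in HepG2: reporters report endogenous factors, not chimeric Gal4 fusions. After 24 h treatment, reporter transcripts were measured by RT-PCR-capillary electrophoresis fluorescence, analysed bidirectionally versus DMSO.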

The nature of assay [10]: ATG_TCF_b_cat_CIS: Attagene CIS-FACTORIAL HepG2 Assay for human T-Cell-Factor with beta-catenin (TCF/b-cat) (AID 2282965). The conditions noted are these: HepG2 TCF/beta-catenin cis-reporter transcription, actives raise or lower the signal. In outline:
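Using capillary electrophoresis as the read-out, labelled reporter cDNA fragments from transiently transfected HepG2 were sized and quantified. Exposure lasted 24 hours; activity in either direction was referenced to DMSO.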

Assay [11] in a line: ATG_TAL_CIS: Attagene CIS-FACTORIAL HepG2 Assay for human TAL Basal Promoter (AID 2282966).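 Further: background control endpoint measuring basal TAL promoter reporter mRNA not a specific factor.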 The settings on record: HepG2 Attagene cis-factorial TAL promoter reporter; actives raise or lower the signal. In outline:
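Background-control endpoint: basal TAL promoter reporter transcripts in transiently transfected HepG2, measured 24 h after dosing. Read-out by RT-PCR with fluorescent primer extension and capillary electrophoresis; gain or loss of signal fitted relative to DMSO.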

Assay [12] in a line: ATG_TGFb_CIS: Attagene CIS-FACTORIAL HepG2 Assay for human Transforming Growth Factor (TGF) (AID 2282967). The conditions noted are these: HepG2 Attagene CIS TGFb reporter, mRNA transcription; actives raise or lower the signal. The procedure, abridged: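 Multiplexed cis-reporter HepG2 system, 24 h treatment; mRNA induction read by fluorescence after RT-PCR and CE; DMSO negative control, bidirectional curve fitting.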

Assay [13] is described as follows: ATG_VDRE_CIS: Attagene CIS-FACTORIAL HepG2 Assay for human Vitamin D Receptor Element (VDRE) (AID 2282968). The conditions noted are these: HepG2 VDRE cis-reporter transcription, actives raise or lower the signal. In outline: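 Transfected HepG2 reporter cells, chemical treatment 24 h. RNA isolated, cDNA amplified with reporter-specific primers, products analysed by capillary electrophoresis. Endpoint fitted in both directions versus DMSO.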

In assay [14] the target is Nuclear receptor subfamily 1 group I member 3 (Homo sapiens) (UniProt Q14994). Nature of the assay: ATG_CAR_TRANS: Attagene TRANS-FACTORIAL HepG2 Assay for human Constitutive Androstane Receptor (CAR) (AID 2282969; active means hit-call score of the fitted dose curve at least 0.9, where 1 is the maximum;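 further: activators raise reporter mRNA above DMSO so AC50 marks induction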). The conditions noted are these: HepG2 Attagene TRANS-FACTORIAL CAR reporter. In outline:
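Steps: transient transfection of HepG2 with multiple GAL4-UAS reporter units; 24 h compound incubation; RNA isolation, RT-PCR, 6-FAM primer extension, HpaI digest; capillary electrophoresis. Gain-of-signal relative to DMSO negative control.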

Assay [15] has as its target X-box-binding protein 1 (Homo sapiens) (UniProt P17861). Briefly: ATG_Xbp1_CIS: Attagene CIS-FACTORIAL HepG2 Assay for human X-box Binding Protein 1 (XBP1) (AID 2282972). The conditions noted are these: HepG2 XBP1 cis-element reporter, Attagene multiplex; actives raise or lower the signal. In outline:
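Multiplexed cis-reporter readout in transfected HepG2 liver cells. Exposure lasted 24 hours. Activity in either direction was fitted against DMSO as negative control and baseline.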

The target of assay [16] is Estrogen-related receptor gamma (Homo sapiens) (UniProt P62508). Nature of the assay: ATG_ERRg_TRANS: Attagene TRANS-FACTORIAL HepG2 Assay for human Estrogen-Related Receptor gamma (ERRg) (AID 2282977; active means hit-call score of the fitted dose curve at least 0.9, where 1 is the maximum;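 further: hits increase reporter signal over DMSO so potencies reflect activators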). The conditions noted are these: HepG2 Attagene TRANS reporter, ERRg transactivation. In outline: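 Exogenous NR-Gal4 chimera activity was assessed in HepG2 cells bearing transfected GAL4-UAS reporters. After 24 h dosing, total RNA underwent RT-PCR, fluorescent primer extension and HpaI digestion before capillary electrophoresis, with gain of signal scored against DMSO.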

A short description of assay [17]: ATG_M_19_TRANS: Attagene TRANS-FACTORIAL HepG2 Assay for M19 Transcription Factor (Internal Marker) (AID 2282974; active means hit-call score of the fitted dose curve at least 0.9, where 1 is the maximum). The settings on record: HepG2 Attagene TRANS-FACTORIAL M19 internal marker reporter. In outline: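 HepG2 cells transiently transfected with multiple GAL4-UAS reporter transcription units were exposed to chemicals for 24 h. Reporter mRNA was read by RT-PCR, 6-FAM primer extension, HpaI digestion and capillary electrophoresis; gain of signal fitted relative to DMSO.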

Records with an inconclusive call do not appear. Active and inactive are the calls of the source. How the source made its calls, unless noted: active means hit-call score of the fitted dose curve at least 0.9, where 1 is the maximum; inactive means score below 0.9.

Sequence of Signal transducer and activator of transcription 3 (Homo sapiens) (P40763 whole entry, looked up): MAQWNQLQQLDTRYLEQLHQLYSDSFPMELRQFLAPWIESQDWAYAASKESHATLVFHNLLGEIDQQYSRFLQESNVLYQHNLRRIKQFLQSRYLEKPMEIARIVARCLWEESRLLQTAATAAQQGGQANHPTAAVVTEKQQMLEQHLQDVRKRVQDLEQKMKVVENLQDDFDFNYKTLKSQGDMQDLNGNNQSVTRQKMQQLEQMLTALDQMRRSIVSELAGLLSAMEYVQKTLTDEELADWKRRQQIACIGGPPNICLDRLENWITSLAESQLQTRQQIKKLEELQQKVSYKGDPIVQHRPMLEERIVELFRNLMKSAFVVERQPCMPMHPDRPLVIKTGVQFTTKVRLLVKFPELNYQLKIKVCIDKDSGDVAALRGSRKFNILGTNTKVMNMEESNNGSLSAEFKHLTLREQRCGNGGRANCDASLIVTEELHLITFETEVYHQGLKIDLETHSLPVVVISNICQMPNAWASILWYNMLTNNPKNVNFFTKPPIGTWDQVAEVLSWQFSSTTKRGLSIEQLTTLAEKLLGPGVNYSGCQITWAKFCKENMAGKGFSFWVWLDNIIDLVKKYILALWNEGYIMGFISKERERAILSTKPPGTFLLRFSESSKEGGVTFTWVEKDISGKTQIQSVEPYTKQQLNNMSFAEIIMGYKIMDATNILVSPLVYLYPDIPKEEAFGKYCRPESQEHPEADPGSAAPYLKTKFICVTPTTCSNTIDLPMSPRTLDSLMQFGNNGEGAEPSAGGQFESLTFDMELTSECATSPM
Sequence of Paired box protein Pax-6 (Homo sapiens) (P26367 whole entry, looked up): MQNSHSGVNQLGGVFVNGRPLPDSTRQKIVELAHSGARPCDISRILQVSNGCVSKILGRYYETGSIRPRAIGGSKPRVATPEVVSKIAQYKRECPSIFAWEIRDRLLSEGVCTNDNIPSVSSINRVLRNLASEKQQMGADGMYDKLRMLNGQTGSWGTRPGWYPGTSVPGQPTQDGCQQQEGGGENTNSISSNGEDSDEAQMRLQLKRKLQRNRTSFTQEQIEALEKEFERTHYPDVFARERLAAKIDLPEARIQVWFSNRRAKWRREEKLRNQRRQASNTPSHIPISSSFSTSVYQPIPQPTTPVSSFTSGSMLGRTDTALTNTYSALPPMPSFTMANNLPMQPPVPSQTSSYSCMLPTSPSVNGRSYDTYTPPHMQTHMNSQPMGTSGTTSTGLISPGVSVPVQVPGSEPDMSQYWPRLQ
Sequence of Transcription factor Sp1 (Homo sapiens) (P08047 whole entry, looked up): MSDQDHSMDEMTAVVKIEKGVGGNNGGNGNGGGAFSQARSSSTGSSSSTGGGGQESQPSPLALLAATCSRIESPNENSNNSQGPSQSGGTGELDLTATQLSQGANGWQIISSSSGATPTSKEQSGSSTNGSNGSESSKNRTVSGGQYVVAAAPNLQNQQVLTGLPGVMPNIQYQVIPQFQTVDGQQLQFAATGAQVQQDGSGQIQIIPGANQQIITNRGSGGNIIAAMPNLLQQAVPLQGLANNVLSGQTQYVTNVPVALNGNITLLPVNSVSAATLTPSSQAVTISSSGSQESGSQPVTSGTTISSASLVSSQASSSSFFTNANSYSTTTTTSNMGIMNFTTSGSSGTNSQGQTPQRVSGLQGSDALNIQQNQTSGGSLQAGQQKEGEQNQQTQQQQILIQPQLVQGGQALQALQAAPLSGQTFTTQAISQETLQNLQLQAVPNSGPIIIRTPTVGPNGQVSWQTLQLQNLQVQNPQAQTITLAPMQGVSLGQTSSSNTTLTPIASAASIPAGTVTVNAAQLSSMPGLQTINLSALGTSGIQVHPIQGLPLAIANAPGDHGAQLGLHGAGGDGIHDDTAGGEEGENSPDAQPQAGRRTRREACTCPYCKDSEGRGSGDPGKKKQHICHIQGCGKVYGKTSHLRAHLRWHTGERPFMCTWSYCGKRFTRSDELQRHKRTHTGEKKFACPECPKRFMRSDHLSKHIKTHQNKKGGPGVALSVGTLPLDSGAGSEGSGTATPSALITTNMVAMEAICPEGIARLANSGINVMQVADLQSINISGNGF
Sequence of X-box-binding protein 1 (Homo sapiens) (P17861 whole entry, looked up): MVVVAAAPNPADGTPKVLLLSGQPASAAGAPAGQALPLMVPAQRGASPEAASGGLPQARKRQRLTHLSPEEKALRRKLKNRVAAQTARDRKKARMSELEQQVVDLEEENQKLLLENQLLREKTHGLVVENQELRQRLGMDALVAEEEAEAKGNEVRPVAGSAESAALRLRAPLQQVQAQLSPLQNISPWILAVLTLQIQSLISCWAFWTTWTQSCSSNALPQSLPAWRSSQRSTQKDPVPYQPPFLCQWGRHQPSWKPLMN
Sequence of Nuclear receptor subfamily 1 group I member 3 (Homo sapiens) (Q14994 whole entry, looked up, the tested form may be a part): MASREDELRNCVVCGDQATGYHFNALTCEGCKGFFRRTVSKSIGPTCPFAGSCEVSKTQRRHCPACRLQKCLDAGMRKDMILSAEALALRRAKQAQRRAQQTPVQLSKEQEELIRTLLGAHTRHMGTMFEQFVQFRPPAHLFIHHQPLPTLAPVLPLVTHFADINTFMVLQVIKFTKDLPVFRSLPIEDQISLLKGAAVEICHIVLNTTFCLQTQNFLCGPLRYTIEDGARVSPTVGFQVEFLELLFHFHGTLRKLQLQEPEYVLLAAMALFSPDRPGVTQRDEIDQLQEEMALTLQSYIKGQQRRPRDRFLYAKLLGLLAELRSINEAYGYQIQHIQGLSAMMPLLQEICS
Sequence of Estrogen-related receptor gamma (Homo sapiens) (P62508 whole entry, looked up, the tested form may be a part): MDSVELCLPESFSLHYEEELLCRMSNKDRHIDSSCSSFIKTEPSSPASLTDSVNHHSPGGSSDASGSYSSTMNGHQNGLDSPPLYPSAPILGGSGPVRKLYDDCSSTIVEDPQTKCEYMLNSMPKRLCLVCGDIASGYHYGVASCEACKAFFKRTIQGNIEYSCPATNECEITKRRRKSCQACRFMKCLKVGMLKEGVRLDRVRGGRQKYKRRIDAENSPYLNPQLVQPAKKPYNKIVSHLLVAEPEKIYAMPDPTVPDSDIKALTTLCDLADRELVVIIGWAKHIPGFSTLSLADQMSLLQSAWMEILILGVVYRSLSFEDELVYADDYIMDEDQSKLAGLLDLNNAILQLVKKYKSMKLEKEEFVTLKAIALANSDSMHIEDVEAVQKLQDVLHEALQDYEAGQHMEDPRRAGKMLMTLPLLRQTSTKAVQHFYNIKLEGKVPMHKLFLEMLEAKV

Broadly, the AC50 is the concentration at which the activity in the assay is half-maximal. Turning to `CCc1cc(SCc2sc(-c3ccc(C(F)(F)F)cc3)nc2CN2CCN(c3ccc(OC)cc3)CC2)ccc1OCC(=O)O`, the concentration at half-maximal activity (AC50) is 17.5 µM (active) in [1]; 32.9 nM (active) in assay [3]; 11 µM (active) in assay [4]; 225 nM (active) in assay [7]; 14.8 µM (active) in [9]; 7.72 µM (active) in assay [10]. For the same compound, the concentration at half-maximal activity (AC50) in [13] is 16.5 µM (active); in [15] it was 8.03 µM (active). Moreover, the call in [2], in assay [5], in assay [6], in assay [8], in assay [11] and in assay [12] was inactive. Besides, the compound was classed as inactive in assay [14] and in assay [16].
`C1=CCCC=CCCC=CCC1`: the call in assay [1], in assay [2], in [3], in [4], in assay [5] and in [7] was inactive. Moreover, the call in [8], in [9], in assay [10], in assay [11], in assay [12] and in [13] was inactive. The compound was called inactive in [14] and in assay [15]. Besides, the AC50 in assay [6] is 165 µM (active).
As for `CC(O)CN(CCN(CC(C)O)CC(C)O)CC(C)O` (stereo unspecified), the call in assay [1], in [2], in assay [3], in [4], in [5] and in [6] was inactive. The compound was called inactive in assay [7], in [8], in assay [9], in assay [10], in assay [11] and in [12]. Further, the call in assay [13], in assay [15] and in [17] was inactive.
As to `CCCCCCCCCCCCc1ccccc1`, the outcome in assay [1], in assay [2], in assay [3], in assay [4], in [5] and in assay [7] was inactive. Also, the call in assay [8], in assay [9], in assay [10], in assay [11], in assay [12] and in [13] was inactive. In addition, the compound was called inactive in assay [14], in [15] and in assay [16].
